A short description of assay [1]: qHTS to identify inhibitors of the type 1 interferon - major histocompatibility complex class I in skeletal muscle: primary screen against the NCATS Mechanism Interrogation Plate v5.0 (MIPE) Libary (AID 1347411). Also: nearly all actives have a fitted effect of over 65% in size. Also: potency is read from the fitted curve at half-maximal effect.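 As to activity change, negative = inhibition: plate controls were vehicle for no effect and reference inhibitor for full effect.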 A digest of the protocol: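 Immortalized human C25cl48 myoblasts with HiBit knocked into endogenous HLA-B*08:01 were stimulated with 4.0 ng/ml IFN-beta and exposed to compounds (11-point 1:3 titration, top 46 uM final) for 24 hrs at 37 C; HiBiT lytic luminescence measured.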
A general note: Quantitative high-throughput screening tests each substance at several concentrations.

The target of assay [2] is Protein phosphatase 1D (Homo sapiens) (UniProt O15297). In words: RapidFire Mass Spectrometry qHTS Assay for Modulators of WT P53-Induced Phosphatase 1 (WIP1) (AID 1347424).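 Also: amount of dephosphorylated VEPPL-S-QETFS peptide product formed by WIP1; series mostly up to about 63 µM; plate controls were DMSO wells for no effect and GSK830371 inhibitor control at 10 µM for full effect.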 A digest of the protocol:
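10 nM WIP1 preincubated with compounds 1 hr at room temperature in pH 7.5 Tris buffer with 30 mM MgCl2, 1 mM TCEP; 2 uM VEPPL-pS-QETFS phosphopeptide for 5 min, formic acid quench; dephosphorylated product quantified by RapidFire MS against labelled standard.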

Assay [3] has the same target. The experiment in a line: Rhodamine-PBP qHTS Assay for Modulators of WT P53-Induced Phosphatase 1 (WIP1) (AID 1347425). Also: % of control where 0% means no effect. A digest of the protocol: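 Steps: enzyme with Rh-PBP sensor and compounds, room-temperature incubation of 1 hr, baseline read, addition of VEPPL-pS-QETFS (10 uM final), kinetic fluorescence reads at 525/598 nm. Activity equals final minus baseline signal.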

Assay [4] addresses Calcium and integrin-binding protein 1 (Homo sapiens) (UniProt Q99828). In words: Primary qHTS for Identification of Calcium Integrin Binding Protein 1 (CIB1) Competitor (AID 1508620).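 Also: GST tagged CIB1 binding a fluorescein labelled alphaIIb integrin peptide tracer; top concentration of the series differs between compounds; % is scaled to controls: 0 for no effect and ±100 for the full control effect.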 The procedure, abridged:
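Fluorescence polarization competition: GST-tagged CIB1 (1 uM final) preincubated with compound 15 min at room temperature, then FITC-labelled alphaIIb peptide (100 nM final) added. After 15 min at room temperature, polarization read at Ex 480/Em 540.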

Assay [5] in a line: Primary qHTS for small molecule stabilizers of the endoplasmic reticulum resident proteome: Secreted ER Calcium Modulated Protein (SERCaMP) assay (AID 1508630). Also: % is scaled to controls: 0 for no effect and ±100 for the full control effect. A digest of the protocol:
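GLuc-SERCaMP-expressing SH-SY5Y cells, pretreated 16 h with compound, are challenged with thapsigargin to empty ER calcium stores; after 4 h, coelenterazine is added directly to the medium and luminescence is imaged.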

Assay [6] is described as follows: A High-Content qHTS Against Drug Library for the Identification of Small Molecules that Inhibit DYT1 Early Onset Primary Dystonia-Associated Cell Pathology (AID 1645839; calls by dose curve; also: series mostly up to about 46 µM). The procedure, abridged:
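Flp-In T-REx 293 cells with tetracycline-inducible EGFP-delE hTOR1A (WT EGFP-hTOR1A as reference), 800 cells/well; compound added with tetracycline, 48 h at 37 C. Fixed, permeabilized cells imaged; %pathology (punctate TorsinA) primary, cell count counterscreen.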

Assay [7] concerns the target Cytochrome P450 2D6 (Homo sapiens) (UniProt P10635). The experiment in a line: Cytochrome P450 family 2 subfamily D member 6 (CYP2D6) small molecule antagonists: luciferase biochemical (cell-free) qHTS assay (AID 1645840; active = well fitted curve in the direction sought with a large enough effect in the repeat runs; an effect the other way counts as inactive or inconclusive; also: nearly all actives have a fitted effect of over 55% in size; also: potency is read from the fitted curve at half-maximal effect). A digest of the protocol: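 P450-Glo luminescent screen: recombinant CYP2D6 enzyme–proluciferin substrate mix preincubated with compound 10 min at room temperature, then NADPH regeneration added for 1 h at room temperature. Detection reagent added for 20 min; luciferin light read as relative luminescence units.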

Assay [8] addresses Cytochrome P450 2C9 (Homo sapiens) (UniProt P11712). In words: Cytochrome P450 family 2 subfamily C member 9 (CYP2C9) small molecule antagonists: luciferase biochemical (cell-free) qHTS assay (AID 1645842; active = well fitted curve in the direction sought with a large enough effect in the repeat runs; an effect the other way counts as inactive or inconclusive; also: nearly all actives have a fitted effect of over 55% in size; also: potency is read from the fitted curve at half-maximal effect). A digest of the protocol:
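Luminescence, after 20 min with luciferin detection reagent, reflected CYP2C9 turnover during a 1 h NADPH-driven reaction at 37C. Enzyme-substrate mix contained 0.4% bovine serum albumin and was preincubated with compound 10 min at room temperature.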

The nature of assay [9]: Primary qHTS for inhibitors of nuclear receptor binding SET domain protein 2 (NSD2) in an isogenic RCH-ACV NSD2 p.E1099K mutant (9B) (AID 1645876). Also: nearly all actives have a fitted effect of over 70% in size. Also: potency is read from the fitted curve at half-maximal effect.
The nature of assay [10]: Primary qHTS for inhibitors of La Crosse Virus (LACV) - induced cell death in SH-SY5Y cells (AID 1508616).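 Also: top concentration of the series differs between compounds; 0% = infected DMSO wells and 100% = uninfected DMSO wells; higher means more rescue of cells from virus-induced death.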 A digest of the protocol:
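Luminescent ATP readout (ATPLite 1step, 5 min room temperature) measured rescue from LACV-induced death after 6 days of infection at 0.01 MOI; normalized to infected DMSO wells and uninfected DMSO wells.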

In assay [11] the target is Cytochrome P450 3A4 (Homo sapiens) (UniProt P08684). The experiment in a line: Cytochrome P450 family 3 subfamily A member 4 (CYP3A4) small molecule antagonists: luciferase qHTS assay (AID 1645841; active = well fitted curve in the direction sought with a large enough effect in the repeat runs; an effect the other way counts as inactive or inconclusive; also: nearly all actives have a fitted effect of over 45% in size). The procedure, abridged: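 P450-Glo CYP3A4 enzyme with proluciferin substrate preincubated 10 min with compound at room temperature, then NADPH regeneration 1 h. Luciferin detection reagent added for 20 min; luminescence recorded. Ketoconazole positive control.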

A short description of assay [12]: Validation qHTS assay for inhibitors of Activation Induced Cytidine Deaminase (AID): UDG Counterscreen signal (AID 1347427). Also: 0% is about no effect. A digest of the protocol:
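Counterscreen read of UDG activity (2 U/mL, 4/3x) in the FRET deamination format with AID (1 uM, 4/3x), DJC20/DJC23 substrates (250 nM, 4x), 4 h at room temperature. NaOH stop, fluorescence at 560 ex/665 em.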

Assay [13] addresses Single-stranded DNA cytosine deaminase (Homo sapiens) (UniProt Q9GZX7). The experiment in a line: Validation qHTS assay for inhibitors of Activation Induced Cytidine Deaminase (AID): AID signal (AID 1347429). Also: % is scaled to controls: 0 for no effect and ±100 for the full control effect. The procedure, abridged: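 AID and UDG were combined and compounds added at final up to 114 uM, then DJC20/DJC23 FRET substrate was added for 4 hr at room temperature. NaOH was then added for 30 min before fluorescence was read at 540/590 nm.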

Assay [14] addresses Calcium and integrin-binding protein 1 (Homo sapiens) (UniProt Q99828). In words: Validation qHTS for Identification of Calcium Integrin Binding protein 1 (CIB1) Competitor (AID 1508618). Also: % is scaled to controls: 0 for no effect and ±100 for the full control effect. The procedure, abridged: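 In this qHTS validation, the LOPAC set (up to 114 uM) was tested for blocking CIB1 binding to a fluorescein-tagged alphaIIb peptide, with FP detection at 480/540 nm.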

A further assay deals with Papain (Carica papaya) (UniProt P00784). The experiment in a line: Primary qHTS assay for inhibitors of the protease papain (AID 1645873).
Assay [15] in a line: Counterscreen qHTS for small molecule stabilizers of the endoplasmic reticulum resident proteome: GLuc-NoTag assay (AID 1508627).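 Also: SH-SY5Y cells given compound then 100 nM thapsigargin to empty ER calcium; series mostly up to about 76 µM; 0% = thapsigargin alone and -100% = DMSO vehicle control.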 A digest of the protocol:
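SH-SY5Y cells stably expressing constitutively secreted GLuc without SERCaMP tag, exposed to compound for 19 hr, then to 100 nM thapsigargin for 4 hr at 37C. Medium luciferase was read by coelenterazine luminescence without lysis.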
(In general: A counterscreen serves to expose hits that act by an unwanted route or on another target.)

A short description of assay [16]: Cell Viability qHTS for small molecule stabilizers of the endoplasmic reticulum resident proteome (AID 1508629). Particulars: cell viability counter-screen, 100 nM thapsigargin for final 4 h.

Several values for one entry are separate records, joined by “and”; a condition that tells them apart may be missing. Identical values can stand only once. A number with no mark means an inactive call. Results filed as inconclusive are left out. Activity calls are given as the source filed them. Unless noted, calls follow the shape of the dose curve; as a rule, active = well fitted curve in the direction sought with a large enough effect; inconclusive = small, poorly fitted or top-dose-only effect, or another doubt; inactive = no such curve, though single readings can be large; an effect the other way counts as inactive or inconclusive.

The source of these data is PubChem BioAssay (NCATS).

Sequence of Cytochrome P450 2D6 (Homo sapiens) (P10635 whole entry, looked up): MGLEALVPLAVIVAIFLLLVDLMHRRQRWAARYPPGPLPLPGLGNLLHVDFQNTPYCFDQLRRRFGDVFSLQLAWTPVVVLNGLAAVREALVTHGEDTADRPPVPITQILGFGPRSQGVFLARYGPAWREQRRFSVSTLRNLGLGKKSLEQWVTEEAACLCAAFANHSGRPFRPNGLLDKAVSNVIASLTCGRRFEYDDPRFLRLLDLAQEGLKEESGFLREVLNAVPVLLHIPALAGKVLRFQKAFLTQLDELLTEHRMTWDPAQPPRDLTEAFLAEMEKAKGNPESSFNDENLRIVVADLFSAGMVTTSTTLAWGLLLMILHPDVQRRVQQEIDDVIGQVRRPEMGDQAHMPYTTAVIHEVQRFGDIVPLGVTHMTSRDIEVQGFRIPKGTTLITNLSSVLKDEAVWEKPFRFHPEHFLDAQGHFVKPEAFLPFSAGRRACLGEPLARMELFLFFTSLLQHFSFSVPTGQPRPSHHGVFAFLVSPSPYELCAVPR
Sequence of Protein phosphatase 1D (Homo sapiens) (O15297 whole entry, looked up): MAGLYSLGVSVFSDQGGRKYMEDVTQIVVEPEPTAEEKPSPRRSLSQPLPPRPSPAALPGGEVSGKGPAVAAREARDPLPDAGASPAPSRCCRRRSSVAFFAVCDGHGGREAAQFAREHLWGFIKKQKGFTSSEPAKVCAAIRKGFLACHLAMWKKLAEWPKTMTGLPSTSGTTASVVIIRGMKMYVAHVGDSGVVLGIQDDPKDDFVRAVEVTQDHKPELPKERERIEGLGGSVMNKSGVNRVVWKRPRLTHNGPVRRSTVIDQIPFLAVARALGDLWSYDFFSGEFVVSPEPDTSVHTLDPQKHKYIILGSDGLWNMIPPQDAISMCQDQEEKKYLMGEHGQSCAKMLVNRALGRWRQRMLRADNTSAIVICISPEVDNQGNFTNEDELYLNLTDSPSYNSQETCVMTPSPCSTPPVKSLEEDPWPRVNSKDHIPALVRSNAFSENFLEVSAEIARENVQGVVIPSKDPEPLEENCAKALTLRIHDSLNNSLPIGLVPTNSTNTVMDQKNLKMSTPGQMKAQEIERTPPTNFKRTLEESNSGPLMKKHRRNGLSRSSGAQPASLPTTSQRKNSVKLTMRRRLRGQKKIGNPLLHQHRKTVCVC
Sequence of Calcium and integrin-binding protein 1 (Homo sapiens) (Q99828 whole entry, looked up): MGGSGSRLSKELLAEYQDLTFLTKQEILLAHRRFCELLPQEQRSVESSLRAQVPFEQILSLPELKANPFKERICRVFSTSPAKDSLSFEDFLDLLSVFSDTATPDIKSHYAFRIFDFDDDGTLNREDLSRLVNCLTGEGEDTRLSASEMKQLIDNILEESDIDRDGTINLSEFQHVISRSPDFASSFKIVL
Sequence of Cytochrome P450 2C9 (Homo sapiens) (P11712 whole entry, looked up): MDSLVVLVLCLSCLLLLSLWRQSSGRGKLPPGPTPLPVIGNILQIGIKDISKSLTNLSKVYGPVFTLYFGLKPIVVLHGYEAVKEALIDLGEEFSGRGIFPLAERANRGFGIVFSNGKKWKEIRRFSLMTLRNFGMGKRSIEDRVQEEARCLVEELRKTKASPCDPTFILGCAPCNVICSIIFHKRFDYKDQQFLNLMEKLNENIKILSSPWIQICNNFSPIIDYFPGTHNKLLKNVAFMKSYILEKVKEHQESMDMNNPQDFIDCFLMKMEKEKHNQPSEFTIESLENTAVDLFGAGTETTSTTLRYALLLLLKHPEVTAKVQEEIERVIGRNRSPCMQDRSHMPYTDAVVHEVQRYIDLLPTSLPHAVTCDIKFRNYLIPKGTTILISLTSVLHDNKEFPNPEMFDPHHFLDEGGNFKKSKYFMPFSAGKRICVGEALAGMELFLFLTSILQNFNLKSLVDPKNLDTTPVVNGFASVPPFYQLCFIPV
Sequence of Cytochrome P450 3A4 (Homo sapiens) (P08684 whole entry, looked up): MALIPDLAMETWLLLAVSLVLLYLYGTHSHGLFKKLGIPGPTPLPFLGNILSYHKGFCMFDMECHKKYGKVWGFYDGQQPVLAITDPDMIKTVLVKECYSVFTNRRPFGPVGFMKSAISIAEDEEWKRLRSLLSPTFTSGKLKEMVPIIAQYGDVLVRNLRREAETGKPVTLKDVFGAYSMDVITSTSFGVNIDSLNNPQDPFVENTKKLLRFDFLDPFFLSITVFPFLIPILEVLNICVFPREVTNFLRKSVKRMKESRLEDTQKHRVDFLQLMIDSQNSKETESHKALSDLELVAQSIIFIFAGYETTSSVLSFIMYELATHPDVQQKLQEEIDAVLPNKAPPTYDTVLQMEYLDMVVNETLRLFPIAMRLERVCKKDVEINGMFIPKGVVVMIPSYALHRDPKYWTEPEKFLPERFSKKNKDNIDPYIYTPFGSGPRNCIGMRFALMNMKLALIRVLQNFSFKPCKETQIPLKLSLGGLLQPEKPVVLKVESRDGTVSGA
Sequence of Papain (Carica papaya) (P00784 whole entry, looked up): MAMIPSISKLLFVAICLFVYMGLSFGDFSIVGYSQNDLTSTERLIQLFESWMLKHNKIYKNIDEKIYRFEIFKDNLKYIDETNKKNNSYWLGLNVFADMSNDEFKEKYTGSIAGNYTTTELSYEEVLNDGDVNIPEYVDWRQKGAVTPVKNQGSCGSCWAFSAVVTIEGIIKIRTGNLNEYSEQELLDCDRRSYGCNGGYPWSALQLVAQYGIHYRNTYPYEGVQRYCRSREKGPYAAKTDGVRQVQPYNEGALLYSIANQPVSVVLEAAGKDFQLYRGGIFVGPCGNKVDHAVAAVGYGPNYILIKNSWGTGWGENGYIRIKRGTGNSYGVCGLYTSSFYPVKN
Sequence of Single-stranded DNA cytosine deaminase (Homo sapiens) (Q9GZX7 whole entry, looked up): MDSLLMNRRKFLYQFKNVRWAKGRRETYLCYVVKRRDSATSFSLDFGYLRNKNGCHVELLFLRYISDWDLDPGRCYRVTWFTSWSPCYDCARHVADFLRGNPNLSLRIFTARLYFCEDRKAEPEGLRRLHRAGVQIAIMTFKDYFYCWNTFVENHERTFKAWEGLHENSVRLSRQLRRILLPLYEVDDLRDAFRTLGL

As for `COc1cc2c(N3CCN(C(=O)Nc4ccc(OC(C)C)cc4)CC3)ncnc2cc1OCCCN1CCCCC1`, the Potency entry in [1], in assay [2], in [4], in [5], in assay [6] and in assay [8] was “inactive” each time. Besides, in [3], the compound was called inactive. For the same compound, the Potency was 12.3 µM (active) in assay [7]; 18.8 µM (active) and 25.8 µM (active) and 16.6 µM (active) in [9].

For the compound `CS(=O)(=O)OCCCCOS(C)(=O)=O`, the Potency result in [1], in assay [2], in assay [10], in assay [4], in assay [6] and in assay [7] was “inactive” throughout. The Potency entry in [8] and in assay [9] was “inactive” each time. Besides, the compound was called inactive in assay [3] and in assay [11].

In the case of `O=C(O)CCNC(=O)c1ccc(N=Nc2ccc(O)c(C(=O)O)c2)cc1`, the Potency entry in assay [1], in [2], in assay [10], in [4], in [5] and in assay [6] was “inactive” in each case. Further, the Potency result in assay [7], in assay [8] and in assay [9] was “inactive” in each case. In addition, the result in assay [3] was inactive.

Regarding `CCN(CCO)CCCC(C)Nc1ccnc2cc(Cl)ccc12` (stereo unspecified), the figures for the activity change, negative = inhibition in [1], in assay [2] and in assay [3] were 7.97% [at 5.1 µM], -4.11% [at 6.17 µM] and 13.1% [at 4.81 µM], respectively. The activity change in assay [10] was -0.436% [at 0.431 µM]. For the same compound, the Potency entry in assay [4] and in assay [5] was “inactive” in each case. The % pathology change, negative = correction in [6] was -8.74% [at 4.63 µM]. Further, the activity change, negative = viability loss in [9] is 1.42% [at 4.96 µM] and 7.11% [at 4.96 µM].

On to `CC(C)C[C@H](NC(=O)[C@H](Cc1ccccc1)NC(=O)c1cnccn1)B(O)O`, for which the Potency is 0.0415 µM (active) in [1]; 3.8 nM (active) and 5.2 nM (active) and 26.3 nM (active) in assay [9]. For the same compound, the Potency entry in assay [2], in assay [10], in assay [4], in [5], in assay [6] and in assay [7] was “inactive” throughout. Also, the Potency result in assay [8] was “inactive”. Further, the outcome in [3] was inactive.

In the case of `COC1=C(OC)C(=O)C(CCCCCCCCCCO)=C(C)C1=O`, the Potency entry in assay [1], in [2], in [10] and in assay [5] was “inactive” each time. For the same compound, in assay [3], the call was inactive. In addition, the Potency is 3.89 µM (active) in assay [7]; 7.76 µM (active) in assay [8]; 11.9 µM (active) and 18.6 µM (active) in [9].

With `CNC[C@H](O)c1ccc(O)c(O)c1`, the Potency entry in assay [1], in assay [2], in assay [12], in [10], in assay [5] and in [6] was “inactive” each time. The Potency result (in assay [8]; with Papain (Carica papaya); in assay [9]) was “inactive” in each case. Besides, the compound was called inactive in [3], in [13] and in assay [14].

Consider `O=C(O)c1cn(-c2ccc(F)cc2)c2cc(N3CCNCC3)c(F)cc2c1=O`, for which the Potency result in assay [1], in assay [2], in [10], in assay [4], in assay [15] and in assay [5] was “inactive” throughout. Besides, the Potency entry in assay [6], in [7], in [8] and in assay [9] was “inactive” each time. The outcome in assay [3] and in [11] was inactive. Further, in assay [16], the max response was 19.2% and 20.4%.

On to `CCCc1cc(=O)[nH]c(=S)[nH]1`, for which the Potency entry in [1], in assay [2], in assay [10], in assay [5], in assay [6] and in assay [7] was “inactive” in each case. In addition, the Potency result in assay [8] and in assay [9] was “inactive” in each case. Also, in assay [3], the result was inactive.

On to `Clc1ccc(C(Cn2ccnc2)OCc2c(Cl)cccc2Cl)c(Cl)c1` (stereo unspecified), for which the Potency result in assay [1], in assay [2], in assay [10], in assay [4] and in assay [5] was “inactive” throughout. The compound was called inactive in [3]. Also, the Potency in [9] is 21.1 µM (active) and 18.6 µM (active).
